# Assay outcomes deposited in PubChem by NMMLSC.
# Most compounds without a hit are left out; they make up all but 0.91% or so of the library.
# Proteasome disasm – blocks ATP-dependent breakdown of the yeast 26S proteasome | 0.2% of 24,000 active | anti-FLAG beads, GFP-proteasome disassembly, flow cytometry | inhibition of disassembly, % (concentration not given with the values);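 active = inhibition of disassembly above about 33%, limit read from the data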;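 also: plate controls were ATP control with full disassembly for no effect and ATP-gamma-S intact proteasomes for full effect; higher percent means more bead fluorescence retained so stronger block of disassembly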
# QS inhibitor – blocks AIP-induced quorum sensing reporter in S. aureus. inhibition, % at 2 µM. S. aureus RN6390 RNAIII-GFP reporter, flow cytometry 3 h. AID 527. 0.3% of 24,000 active;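 active = share of bacteria positive for the green fluorescent reporter and its mean brightness both inhibited by 50% or more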;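 also: 0% = AIP-stimulated control and 100% = unstimulated bacteria without AIP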
# LNCaP diff act – activators of LNCaP prostate cell differentiation; flow cytometry side scatter, 4 d; side scatter shift, % at 10 µM; 0.56% of 24,000 active;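 active = side scatter shift above 30%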;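 also: androgen-responsive LNCaP prostate cancer cells in charcoal-stripped serum medium; percent of cells past a gate set so DMSO wells show 10% shift; higher shift means more granular cells and more differentiation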
# * = called active by the depositor; . = no result shown.
SMILES,Proteasome disasm,QS inhibitor,LNCaP diff act
CCN1CCN(CCNC(=O)C2CCCN(Cc3nc(-c4cccc(Cl)c4)oc3C)C2)CC1 (stereo not drawn),1,0,44*
CCN(CC)CCCNC(=O)c1cc2c(-c3ccc(Cl)cc3)nn(C)c2s1,0,1,52*
O=C(NCCN1CCOCC1)c1ccc2c(c1)ncn2C1CCCCC1,0,-2,17
Cc1ccc2nc(NC(=O)C3CCCN(S(=O)(=O)c4cccc5nsnc45)C3)sc2c1 (stereo not drawn),151*,16,6
CC(=O)Nc1cccc(NC(=O)c2sc3ncn(CC(=O)N4CCCCC4)c(=O)c3c2C)c1,1,6,2
Cn1c(SCCN2CCCCC2)nnc1-c1ccccc1Br,-1,0,9
CCOC(=O)c1[nH]c2ccc(OC)cc2c1N=CN(C)C,-1,3,9
CC(C)CN(CC(C)C)C(=O)C12CCC(C)(C(=O)C1)C2(C)C (stereo not drawn),-4,-5,19
Cn1cccc1Cc1nnc(SCC(=O)Nc2ccc3c(c2)OCCO3)n1CCc1ccccc1,1,33,8
Cc1cc(NC(=O)Nc2cc(C)nn2-c2ccccc2)n(-c2ccccc2)n1,-3,5,2
COc1ccc(CCN2C(=O)C3C4C=CC(C4)C3C2=O)cc1OC (stereo not drawn),0,0,8
CCCCC(=O)Nc1ccc(NC(=O)C2CC2)nc1,1,-2,3
CCCN(CCC)CCNC(=O)C1CCN(Cc2nc(-c3ccc(Cl)cc3)oc2C)CC1,3,-2,87*
COc1ccc(Cc2n[nH]c(=O)c3ccccc23)cc1OC,0,0,.
Cc1cc(C)c2cc(CN(CCN3CCCC3)C(=O)Nc3ccc(F)cc3)c(=O)[nH]c2c1,.,0,.
COC(=O)Nc1sccc1C(=O)Nc1sccc1C(=O)OC,6,-2,32*
COc1cccc(Oc2cnc(N)nc2-c2ccc(OC)cc2O)c1,0,62*,29
CCN(CCNC(=O)Nc1ccc(Cl)cc1)c1ccccc1,0,11,21
CC(C)(C)OC(=O)N1CCC(C(=O)N2CCOCC2)CC1,-2,0,21
CC[C@H]1OC(=O)C[C@@H](O)[C@H](C)[C@@H](O[C@@H]2O[C@H](C)C[C@H](N(C)C)[C@H]2O)[C@@H](CC=O)C[C@@H](C)C(=O)C=C[C@]2(C)O[C@H]2[C@@H]1C,0,51*,15
CCN(CC)CCCNC(=O)c1cc(-c2ccc(Cl)c(Cl)c2)on1,2,-6,48*
Cc1ccc(CNc2nc3ccccc3n3nnnc23)cc1,4,2,35*
Cn1nc(-c2ccc(Cl)cc2)c2cc(C(=O)N3CCOCC3)sc21,-1,1,8
Cc1oc(-c2ccc(Cl)cc2)nc1CN1CCC(C(=O)NCc2cccnc2)CC1,8,-3,17
CSc1nc2ccc3nc(NC(=O)c4cccs4)sc3c2s1,1,0,25
SMILES,Proteasome disasm,QS inhibitor,LNCaP diff act
CCOC(=O)C1=C(C)Nc2nc(SCC)[nH]c(=O)c2C1c1ccncc1 (stereo not drawn),-1,-1,5
C=CCn1c(COc2ccc(Cl)cc2)nnc1SCC(=O)N1CC(=O)Nc2ccccc21,0,20,13
CCN(CC)CCCNC(=O)c1cc(-c2ccc(O)cc2)on1,2,-2,12
CCCn1c(=NC(C)=O)c(C#N)cc2c(=O)n3cccc(C)c3nc21,67*,-5,14
CCOC(=O)N1CCC(NC(=O)C2CCCN(Cc3nc(-c4cccc(Cl)c4)oc3C)C2)CC1 (stereo not drawn),10,0,4
CCc1ccc2[nH]c(=O)c(CN(CCCN3CCOCC3)C(=O)Nc3ccc(Cl)cc3)cc2c1,.,94*,.
C=C(C)COc1ccc(-c2nc(N)ncc2-c2ccc(OC)cc2)c(O)c1,-1,14,8
CCNC(=O)c1cc2c(=O)n3cccc(C)c3nc2n1C,-1,-3,10
COc1ccc(N(C)C(=O)CCS(=O)(=O)c2cccc3nonc23)c(OC)c1,-1,0,9
